Experimental data from PubChem BioAssay (NCI).
This is part of a sample that, as a whole, favours compounds with a hit. Of some 79,000 tested, about 15% had one in any assay. Calls of active or inactive are those of the source. Rule as the data show it: active = growth inhibition above about 70%; inactive = the rest.

How the values were obtained:
[1] = NCI Yeast Anticancer Drug Screen. Data for the rad52 strain (AID 147);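 also: 0% = growth of vehicle-treated control cultures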; settings: S. cerevisiae rad52 mutant growth inhibition, hits give high values
How it was run: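 Yeast strain carrying a DNA damage repair alteration was exposed to test compounds. Growth inhibition was measured relative to vehicle-treated controls.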

[2] = NCI Yeast Anticancer Drug Screen. Data for the wt1 strain (AID 149);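 also: 0% = growth of vehicle-treated wt1 cultures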; settings: S. cerevisiae wt1 strain (SPY 50644) growth inhibition, hits give high values
How it was run: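 Each compound is tested on wt1 yeast and the loss of growth versus vehicle gives the inhibition value.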

[3] = NCI Yeast Anticancer Drug Screen. Data for the rad50EPP+ strain (AID 151);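 also: 0% = growth of vehicle-treated control cultures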; settings: S. cerevisiae rad50 mutant strain, hits give high values
How it was run: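 Yeast strain carrying rad50 alteration (rad50EPP+) exposed to compounds; growth inhibition measured relative to vehicle-treated controls.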

[4] = NCI Yeast Anticancer Drug Screen. Data for the rad50 strain (AID 155);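 also: 0% = growth of vehicle-only cultures of the same strain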; settings: S. cerevisiae rad50 strain growth inhibition, hits give high values
How it was run: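 Vehicle-treated cultures provide the reference for the growth inhibition reported for compound-exposed, repair-deficient yeast.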

[5] = NCI Yeast Anticancer Drug Screen. Data for the mec2-1 strain (AID 157); settings: S. cerevisiae mec2-1 strain, hits give high values
How it was run: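 mec2-1 yeast strain, carrying an alteration in DNA damage repair or cell cycle control, was exposed to compounds; growth inhibition was measured relative to vehicle-treated controls.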

[6] = NCI Yeast Anticancer Drug Screen. Data for the rad14 strain (AID 159);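 also: 0% = growth of vehicle-treated control cultures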; settings: S. cerevisiae rad14 strain growth inhibition, hits give high values
How it was run: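 Inhibition of growth is reported for a repair-deficient yeast mutant following compound treatment, calculated relative to cultures that received vehicle.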

[7] = NCI Yeast Anticancer Drug Screen. Data for the sgs1 mgt1 strain (AID 161);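 also: 0% = growth of cultures given vehicle only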; settings: S. cerevisiae sgs1 mgt1 strain, hits give high values
How it was run: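 Compounds are added to genetically altered yeast, and growth is compared with cultures given vehicle alone to give percent inhibition.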

[8] = NCI Yeast Anticancer Drug Screen. Data for the CLN2oe strain (AID 163);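 also: 0% = growth of vehicle-only control cultures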; settings: S. cerevisiae CLN2oe strain, hits give high values
How it was run: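 Yeast cells carrying a defined cell-cycle control alteration were exposed to test compounds. Growth inhibition was scored against vehicle-treated control cultures.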

[9] = NCI Yeast Anticancer Drug Screen. Data for the cln2 rad14 strain (AID 165);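 also: 0% = growth equal to vehicle treated cultures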; settings: S. cerevisiae cln2 rad14 strain, hits give high values
How it was run: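 Yeast carrying cln2 and rad14 alterations (cell cycle control and DNA damage repair) were exposed to compounds. Growth inhibition was measured against vehicle-treated controls.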

[10] = NCI Yeast Anticancer Drug Screen. Data for the bub3 strain (AID 167); settings: S. cerevisiae bub3 mutant strain, hits give high values
How it was run: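 Mutant yeast screening strain plus compound; vehicle-treated cultures serve as the 0% inhibition reference.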

[11] = NCI Yeast Anticancer Drug Screen. Data for the wt2 strain (AID 169); settings: S. cerevisiae wt2 strain growth inhibition, hits give high values
How it was run: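 Yeast cells were exposed to test compounds, and growth inhibition was measured relative to vehicle-treated controls.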

[12] = NCI Yeast Anticancer Drug Screen. Data for the mlh1 strain (AID 171);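 also: 0% = growth of vehicle-treated control cultures of the same strain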; settings: S. cerevisiae mlh1 strain growth inhibition, hits give high values
How it was run: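 Yeast carrying a defined genetic alteration in DNA damage repair or cell cycle control were exposed to test compounds. Growth inhibition was measured relative to vehicle-treated controls.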

[13] = NCI Yeast Anticancer Drug Screen. Data for the sgs1 strain (AID 173);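 also: 0% = growth of vehicle-only control cultures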; settings: S. cerevisiae sgs1 mutant, hits give high values
How it was run: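 Yeast mutant strains carrying defined defects in DNA damage repair or cell cycle control were exposed to test compounds. Growth inhibition was scored against vehicle-treated controls.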

[14] = NCI Yeast Anticancer Drug Screen. Data for the mlh1 rad18 strain (AID 175); settings: S. cerevisiae mlh1 rad18 strain growth inhibition, hits give high values
How it was run: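 Growth inhibition of the yeast strain was measured after compound exposure and expressed relative to vehicle-treated controls. The strain carries defined defects in DNA damage repair.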

[15] = NCI Yeast Anticancer Drug Screen. Data for the rad18 strain (AID 177); settings: S. cerevisiae rad18 mutant growth inhibition, hits give high values
How it was run: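 Yeast carrying a defined DNA damage repair alteration were exposed to compounds. Growth inhibition was expressed relative to vehicle-treated controls.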

[16] = at 5.0 µM (retest, dose inferred, filed as 0.5)
[17] = at 50.0 µM (retest, dose inferred, filed as 5.0)

Measured: growth inhibition

CC(C)(C)[OH+][O-].[O-]c1ccc(Cl)cc1C=Nc1ccc(Cl)cc1[O-].[O]=[V]
inactive: [1]; at 1.2 µM 0% | [1]; at 3.7 µM 4% | [1]; at 11.0 µM 11% | [1]; at 33.0 µM 30% | [1]; at 100.0 µM 59% | [2]; at 1.2 µM 12% | [2]; at 3.7 µM 11% | [2]; at 11.0 µM 15% | [2]; at 33.0 µM 19% | [2]; at 100.0 µM 29% | [3]; at 1.2 µM 0% | [3]; at 3.7 µM 10% | [3]; at 11.0 µM 26% | [3]; at 33.0 µM 43% | [3]; at 100.0 µM 60% | [4]; at 1.2 µM -3% | [4]; at 3.7 µM 34% | [4]; [16] 19% | [4]; at 11.0 µM 44% | [4]; at 33.0 µM 46% | [4]; [17] 17% | [5]; at 1.2 µM 10% | [5]; at 3.7 µM 17% | [5]; [16] 24% | [5]; at 11.0 µM 13% | [5]; at 33.0 µM 31% | [5]; [17] 9% | [5]; at 100.0 µM 56% | [6]; at 1.2 µM 4% | [6]; at 3.7 µM 9% | [6]; at 11.0 µM 12% | [6]; at 33.0 µM 26% | [6]; at 100.0 µM 54% | [7]; [16] 20% | [7]; [17] 40% | [8]; at 1.2 µM -3% | [8]; at 3.7 µM -3% | [8]; at 11.0 µM 0% | [8]; at 33.0 µM 11% | [8]; at 100.0 µM 26% | [9]; [16] 6% | [9]; [17] 3% | [10]; at 1.2 µM 19% | [10]; at 3.7 µM 30% | [10]; [16] 41% | [10]; at 11.0 µM 45% | [10]; at 33.0 µM 58% | [10]; [17] 16% | [11]; at 1.2 µM 14% | [11]; at 3.7 µM 24% | [11]; at 11.0 µM 13% | [11]; at 33.0 µM 20% | [11]; at 100.0 µM 30% | [12]; at 1.2 µM 8% | [12]; at 3.7 µM 10% | [12]; at 11.0 µM 9% | [12]; at 33.0 µM 15% | [12]; at 100.0 µM 38% | [13]; at 1.2 µM 12% | [13]; at 3.7 µM 16% | [13]; at 11.0 µM 23% | [13]; at 33.0 µM 33% | [13]; at 100.0 µM 53% | [14]; [16] 24% | [14]; [17] 12% | [15]; at 1.2 µM 4% | [15]; at 3.7 µM 19% | [15]; at 11.0 µM 24% | [15]; at 33.0 µM 47%
active: [4]; at 50.0 µM 93.8% | [4]; at 100.0 µM 83% | [5]; at 50.0 µM 94.5% | [7]; at 50.0 µM 91.5% | [9]; at 50.0 µM 90.5% | [10]; at 50.0 µM 92.7% | [10]; at 100.0 µM 76% | [14]; at 50.0 µM 95.2% | [15]; at 100.0 µM 78%

CCCCCC#CCOC(=O)C(=[N+]=[N-])P(=O)(c1ccccc1)c1ccccc1
inactive: [1]; at 1.2 µM 7% | [1]; at 3.7 µM 16% | [1]; at 11.0 µM 7% | [1]; at 33.0 µM 10% | [2]; at 1.2 µM 3% | [2]; at 3.7 µM -2% | [2]; at 11.0 µM 3% | [2]; at 33.0 µM -2% | [3]; at 1.2 µM 21% | [3]; at 3.7 µM 13% | [3]; at 11.0 µM 26% | [3]; at 33.0 µM 14% | [3]; at 100.0 µM 6% | [4]; at 1.2 µM 14% | [4]; at 3.7 µM 21% | [4]; [16] -6% | [4]; at 11.0 µM 13% | [4]; at 33.0 µM 13% | [5]; at 1.2 µM 11% | [5]; at 3.7 µM 7% | [5]; [16] -6% | [5]; at 11.0 µM -3% | [5]; at 33.0 µM -4% | [6]; at 1.2 µM -11% | [6]; at 3.7 µM -6% | [6]; at 11.0 µM -9% | [6]; at 33.0 µM -6% | [7]; [16] 8% | [7]; [17] 46% | [8]; at 1.2 µM 7% | [8]; at 3.7 µM 5% | [8]; at 11.0 µM 9% | [8]; at 33.0 µM -1% | [9]; [16] 37% | [10]; at 1.2 µM 1% | [10]; at 3.7 µM 0% | [10]; [16] 8% | [10]; at 11.0 µM -23% | [10]; at 33.0 µM -23% | [11]; at 1.2 µM 4% | [11]; at 3.7 µM 10% | [11]; at 11.0 µM 5% | [11]; at 33.0 µM 5% | [12]; at 1.2 µM 28% | [12]; at 3.7 µM 23% | [12]; at 11.0 µM 26% | [12]; at 33.0 µM 20% | [13]; at 1.2 µM 17% | [13]; at 3.7 µM 21% | [13]; at 11.0 µM 15% | [13]; at 33.0 µM 16% | [14]; [16] 22% | [15]; at 1.2 µM 7% | [15]; at 3.7 µM 8% | [15]; at 11.0 µM 7% | [15]; at 33.0 µM 14%
active: [1]; at 100.0 µM 96% | [2]; at 100.0 µM 96% | [4]; [17] 94% | [4]; at 50.0 µM 87.8% | [4]; at 100.0 µM 95% | [5]; [17] 97% | [5]; at 50.0 µM 90.5% | [5]; at 100.0 µM 95% | [6]; at 100.0 µM 94% | [7]; at 50.0 µM 90.8% | [8]; at 100.0 µM 96% | [9]; [17] 96% | [9]; at 50.0 µM 86.7% | [10]; [17] 95% | [10]; at 50.0 µM 89.3% | [10]; at 100.0 µM 95% | [11]; at 100.0 µM 97% | [12]; at 100.0 µM 97% | [13]; at 100.0 µM 98% | [14]; [17] 96% | [14]; at 50.0 µM 87% | [15]; at 100.0 µM 96%
